Reference: PubChem BioAssay AID1159580 (chemical genetic matrix, 2015)
Where “and” joins values, the source holds several entries; their conditions need not be identical. Identical values can stand only once. In all, about 5,500 compounds went through this assay and about 2,000 (36%) were called active. Roughly 18% stayed inconclusive and do not appear here. Cut-off read from the data, not from the text of the source: active = normalized growth mostly below about 0.91 (no sharp cut-off); inconclusive = no clear call, values can overlap the other calls; inactive = mostly above about 0.92. Some of the results follow.

Test: chemical genetic growth profiling, strain panel (AID 1159580);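 note: tested at 20 µM; growth read once vehicle control cultures reached saturation at 30 °C; 1 = growth at the plate median or of vehicle wells; lower values mean less growth of the strain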
Details: S. cerevisiae deletion strains, growth OD

Measured: normalized growth

COc1cc(OC)c2c(OC)c(-c3ccc4c(c3)OCO4)c(=O)oc2c1
active: locus YDR137W, strain rgp1, hits give low values 0.777 | locus YDR392W, strain spt3, hits give low values 0.477
inactive: locus YAL013W, strain DEP1, hits give low values 0.982 | locus YAL021C, strain ccr4, hits give low values 0.968 | locus YAL026C, strain drs2, hits give low values 0.957 | locus YAL030W, strain snc1, hits give low values 0.975 | locus YBL061C, strain skt5, hits give low values 0.955 | locus YBR009C, strain hhf1, hits give low values 0.934 | locus YBR021W, strain FUR4, hits give low values 0.975 | locus YBR023C, strain chs3, hits give low values 0.943 | locus YBR171W, strain sec66, hits give low values 1 | locus YBR229C, strain ROT2, hits give low values 0.987 | locus YBR231C, strain swc5, hits give low values 0.954 | locus YBR279W, strain paf1, hits give low values 0.969 | locus YCL011C, strain gbp2, hits give low values 0.966 | locus YCL016C, strain dcc1, hits give low values 0.969 | locus YCL029C, strain bik1, hits give low values 0.995 | locus YCL061C, strain MRC1, hits give low values 0.985 | locus YCL069W, strain vba3, hits give low values 1.01 | locus YCR088W, strain abp1, hits give low values 0.988 | locus YDL005C, strain med2, hits give low values 0.983 | locus YDL035C, strain GPR1, hits give low values 0.987 | locus YDL040C, strain nat1, hits give low values 0.971 | locus YDL074C, strain BRE1, hits give low values 0.93 | locus YDL101C, strain DUN1, hits give low values 0.982 | locus YDL134C, strain PPH21, hits give low values 0.986 | locus YDL185W, strain tfp1, hits give low values 0.996 | locus YDL192W, strain arf1, hits give low values 0.979 | locus YDR001C, strain nth1, hits give low values 0.98 | locus YDR069C, strain doa4, hits give low values 0.982 | locus YDR101C, strain arx1, hits give low values 0.975 | locus YDR150W, strain NUM1, hits give low values 1.01 | locus YDR159W, strain sac3, hits give low values 0.951 | locus YDR162C, strain NBP2, hits give low values 0.973 | locus YDR195W, strain ref2 1.05 | locus YDR297W, strain sur2, hits give low values 0.974 | locus YDR318W, strain mcm21, hits give low values 0.976 | locus YDR334W, strain swr1, hits give low values 0.983 | locus YDR335W, strain msn5, hits give low values 1.01 | locus YDR388W, hits give low values 0.972 | locus YDR502C, strain sam2, hits give low values 0.956 | locus YEL003W, strain gim4, hits give low values 0.971 | locus YEL037C, strain rad23, hits give low values 0.986 | locus YEL061C, strain CIN8 (second series), hits give low values 1 | locus YEL061C, strain CIN8, hits give low values 0.996 | locus YER015W, strain faa2, hits give low values 0.96 | locus YER016W, strain bim1, hits give low values 0.974 | locus YER110C, hits give low values 0.972 | locus YER111C, strain swi4, hits give low values 1.02 | locus YER155C, strain BEM2 (second series), hits give low values 0.897 | locus YER155C, strain BEM2, hits give low values 0.988 | locus YER167W, strain BCK2, hits give low values 0.99 | locus YFR010W, strain ubp6, hits give low values 1.01 | locus YGL078C, strain dbp3, hits give low values 0.99 | locus YGL086W, strain mad1, hits give low values 0.976 | locus YGL167C, strain pmr1, hits give low values 0.963 | locus YGL173C, strain kem1, hits give low values 0.98 | locus YGL227W, strain vid30, hits give low values 1 | locus YGL240W, strain doc1, hits give low values 0.941 | locus YGL248W, strain PDE1, hits give low values 0.985 | locus YGL253W, strain hxk2, hits give low values 0.936 | locus YGR078C, strain PAC10, hits give low values 0.962 | locus YGR135W, strain pre9, hits give low values 0.931 | locus YGR229C, strain SMI1, hits give low values 0.921 | locus YGR252W, strain gcn5, hits give low values 0.903 | locus YHR013C, strain ard1, hits give low values 0.962 | locus YHR027C, strain rpn1, hits give low values 0.999 | locus YHR030C, strain SLT2, hits give low values 0.993 and 0.954 | locus YHR079C, strain IRE1 (second series), hits give low values 0.976 | locus YHR079C, strain IRE1, hits give low values 0.948 | locus YHR094C, strain hxt1, hits give low values 0.994 | locus YHR129C, strain ARP1, hits give low values 0.989 | locus YHR142W, strain chs7, hits give low values 0.882 | locus YHR200W, strain rpn10, hits give low values 0.981 | locus YIL066C, strain RNR3, hits give low values 0.982 | locus YIL073C, strain SPO22, hits give low values 0.978 | locus YIL125W, strain kgd1, hits give low values 0.997 | locus YIR030C, strain dcg1, hits give low values 0.975 | locus YJL092W, strain hpr5, hits give low values 0.994 | locus YJL095W, strain BCK1 (second series), hits give low values 0.97 | locus YJL095W, strain BCK1, hits give low values 0.915 and 0.957 | locus YJL115W, strain asf1, hits give low values 1 | locus YJL129C, strain trk1, hits give low values 0.97 | locus YJL134W, strain LCB3, hits give low values 0.991 | locus YJL154C, strain vps35, hits give low values 0.993 | locus YJL164C, strain tpk1, hits give low values 0.946 | locus YJL166W, strain qcr8, hits give low values 0.931 | locus YJL168C, strain set2, hits give low values 0.976 | locus YJL187C, strain SWE1 (second series), hits give low values 0.977 | locus YJL187C, strain SWE1, hits give low values 0.971 | locus YJR043C, strain POL32, hits give low values 1.01 | locus YJR066W, strain TOR1, hits give low values 0.95
